The list is a sample of the results.
aSyn 5UTR act – Activators via SNCA 5'UTR binding, MLPCN; alpha-synuclein 5'UTR reporter, activators screen; activity score, % (tested at 7.5 µM), hits read low; hit rate 7.1% among 300,000; in the data active = activity score below about -60%
* = called active by the depositor.

SMILES	aSyn 5UTR act
COC(=O)c1cccc(NC(=O)c2cc3sccc3n2C)c1	-76.0*
CCNC(=S)N/N=C/c1sccc1C	-71.4*
COc1ccc(CC(=O)O/N=C(\N)c2ccccn2)cc1	-76.3*
COc1ccccc1NC(CC(=O)c1ccccc1)C(=O)OCC(=O)c1ccc(F)cc1 (configuration not stated)	-235.3*
Cc1ccc(CSc2nnc(SCC(=O)N/N=C/c3c(C)nn(-c4ccccc4)c3C)s2)cc1	-114.5*
CN1CCN(C(=O)c2cc(COc3ccccc3)on2)[C@@H](c2ccccc2)C1	-165.7*
O=C(N/N=C/c1ccc(Br)cc1)c1ccc(F)cc1	-78.1*
COc1ccccc1C(=O)CSc1ccccn1	-95.2*
CCOc1ccc(N2C(=O)c3ccccc3C2O)cc1 (configuration not stated)	-96.0*
COc1ccc(NC(=O)COc2ccc(/C=N/O)cc2OC)cc1	-66.8*
CCCCCn1cnc2sc(CC)cc2c1=O	-168.8*
COc1cc(/C=N/n2c(C)n[nH]c2=S)ccc1OCc1ccc(F)cc1	-114.5*
O=C(CCSc1ccc(Cl)cc1)N1CCN(c2ncccn2)CC1	-103.5*
COc1ccc(NC(=S)Nc2ccc3nsnc3c2)cc1	-207.1*
CC1CCC(NC(=O)CCC(=O)N2CC(C)Oc3ccccc32)CC1 (configuration not stated)	-144.2*
Cc1ccc(C(=O)NCCc2ccccc2)cc1	71.1
CC(C)c1cc(C(=O)Nc2cc(Br)ccc2O)no1	-290.8*
Cc1cc(/C=c2\sc3nc4ccccc4n3c2=O)c(C)n1-c1ccc(C(=O)O)cc1	-61.8*
COC(=O)c1ccc(NC(=O)C(=O)c2cccn2C)cc1	-109.1*
Cc1nc2cc(NC(=O)CCS(=O)(=O)c3ccccc3)ccc2s1	-172.3*
Cc1ccc(-c2cc(C(=O)N/N=C/c3c(C)nn(C)c3C)c3ccccc3n2)cc1C	-73.0*
COc1ccc(OC)c(CNc2ccc3c(c2)CCC3)c1	-117.6*
FC(F)Sc1ccc(N=C2NN=C(c3ccc4c(c3)OCCO4)CS2)cc1	-127.2*
COc1cc(C(=O)Nc2ccc3c(c2)OCCO3)ccc1OC(F)F	-153.3*
O=C(CCl)Nc1cc(SCC(O)CO)cc([N+](=O)[O-])c1 (configuration not stated)	110.0
SMILES	aSyn 5UTR act
Cc1ccc(N2C(=O)c3ccccc3C2O)nc1 (configuration not stated)	72.7
C/C(=N\NC(=O)c1ccccc1C)c1ccc(NC(=O)c2cccs2)cc1	-148.1*
CCN(CC)C(=N)/C(C#N)=N/Nc1ccccc1	-80.9*
O=C1/C(=C/C=C/c2ccco2)SC(=S)N1c1ccc(O)cc1	-78.2*
COCCCNc1oc(/C=C/c2ccccc2)nc1C#N	-114.3*
COC(=O)c1ccc(NC(=O)Nc2ccc3c(c2)OCO3)cc1	-66.0*
CCOc1ccc(Nc2nc(N)c3ccccc3n2)cc1	102.3
O=C(c1cc2ccccc2oc1=O)N(Cc1ccc(F)cc1)C1CCS(=O)(=O)C1 (configuration not stated)	-120.6*
CC(=O)N(C)c1ccc(NC(=O)Nc2ccc(C)cc2)cc1	-75.6*
COc1ccc2c(c1OC)C(=O)N1c3ccccc3SC21 (configuration not stated)	-142.3*
O=C(c1cc2cc(Br)ccc2o1)N1CCCCC1	-146.3*
COC(=O)C1CCN(C(=O)/C=C/c2ccc3c(c2)OCO3)CC1	-66.3*
Clc1ccc(-c2nnc(CCc3ccccc3)o2)c(Cl)c1	-155.4*
O=C(Nc1cccc(NC(=O)c2ccc(-c3ccc(Br)cc3)o2)c1)c1ccco1	-94.7*
COc1ccc(Nc2c(-c3ccco3)nc3ccc(C)cn23)cc1	-88.7*
O=C(/C=C/c1cccs1)NCc1ccccc1	-109.5*
O=c1sc(N2CCN(c3ccc(F)cc3)CC2)nc2ccsc12	-179.1*
COCc1nc2ccccc2n1Cc1ccc(Br)cc1	-79.9*
COc1cccc(NC(=O)CC(=O)c2ccc([N+](=O)[O-])cc2)c1	-115.4*
CC(=O)N1CCc2c(sc(NC(=O)C3COc4ccccc4O3)c2C(N)=O)C1 (configuration not stated)	-73.7*
O=C(Nc1cccc(OC(=O)c2ccc(Br)o2)c1)c1ccccc1	-65.8*
Cc1ccc(C(=O)c2cc([N+](=O)[O-])ccc2N2CCOCC2)c(C)c1	97.7
O=C(c1ccc(CS(=O)Cc2ccccc2Cl)o1)N1CCN(C2CCCCC2)CC1 (configuration not stated)	-73.8*
COc1cc(/C=C/c2noc(-c3ccccc3O)n2)cc(OC)c1OC	-145.6*
O=C(Nc1cccc(-c2cn3ccccc3n2)c1)c1ccccc1	-64.5*
SMILES	aSyn 5UTR act
CCOc1ccc(NCc2nc3ccccc3n2CCOc2ccccc2)cc1	-66.7*
C=CCc1ccc(OCc2ccc(C(=O)OC)o2)c(OC)c1	-121.2*
C(=N\Nc1nc(-c2ccccc2)cs1)/c1cccs1	-233.2*
Cc1ccc(N2C(=O)c3cccc4c([N+](=O)[O-])ccc(c34)C2=O)c2cccnc12	56.2
c1ccc2cc(-c3csnn3)ccc2c1	-74.5*
O=C(O)c1ccc(-c2nc(-c3ccc(Cl)cc3)cs2)cc1	-173.4*
COc1ccc2cc(C(=O)N(C)Cc3ccccc3)[nH]c2c1	-86.3*
Cc1cccnc1NC(=O)Nc1ccc(F)cc1	-144.1*
O=C(/C=C/c1cccc(Cl)c1)NCCc1ccccc1	-67.5*
O=C(Nc1ccc(C(F)(F)F)cc1)c1ccc2nc[nH]c2c1	-78.1*
Cc1ccc(C)c(-c2csc(Nc3ncccn3)n2)c1	-66.3*
O=C(Nc1ccc(Cl)cc1Cl)c1ccc2c(=O)n3c(nc2c1)CCC3	-159.3*
COc1ccc(-c2csc(N=C(N)N)n2)cc1	-140.8*
FC(F)(F)c1ccc(-c2nnc(-c3cccnc3)o2)cc1	-88.0*
NNC(=O)c1cccc(COc2ccccc2Br)c1	-71.7*
O=C(Nc1nnc(-c2ccccc2Cl)o1)c1cccnc1	-94.2*
CCOc1ccc(NC(=O)Nc2cccnc2)cc1	-141.4*
CC(=O)c1ccc(OCC(=O)c2cc(C)n(-c3ccc4c(c3)OCO4)c2C)cc1	-65.3*
CCc1ccc(C(=O)c2cc3ccc(O)cc3oc2=O)cc1	-106.4*
Nc1nc2ccccc2n1/N=C/c1ccc(Br)cc1	-138.9*
N#Cc1ccccc1NC(=O)c1ccccc1OCC(=O)NCc1ccco1	-68.3*
C[C@@H]1OC(Nc2ccc(N=Nc3ccccc3)cc2)[C@H](O)[C@H](O)[C@H]1O (some centres not stated)	-88.5*
O=C(Nc1nnc(-c2ccccc2)s1)c1ccccc1O	-153.1*
Cc1ccc(-c2cc(C(=O)N3CCCC3)no2)cc1	53.4
COc1ccc2oc(C(=O)OCC(=O)/C(C#N)=C(\C)N)c(C)c2c1	-81.3*
SMILES	aSyn 5UTR act
CCCNC(=O)c1cc(-c2ccc(OC)cc2)on1	-159.5*
CCc1ccc(OCCCCCn2ccnc2)cc1	-66.4*
Cc1ccc(C2=NNC(C(O)C(O)C(O)C(C)O)S2)cc1 (configuration not stated)	-87.1*
COc1ccc(Nc2c([N+](=O)[O-])ccc3c2=NC2(CCCCC2)N=3)cc1	-63.8*
CCn1cc(Cl)c(C(=O)Nc2cccc(C(F)(F)F)c2)n1	-105.4*
O=C(Nc1ccc(Cl)cc1)c1csc(-c2ccccc2)n1	-68.0*
